High-throughput results as filed in PubChem BioAssay.
Most compounds without a hit are left out; they make up all but 4.2% or so of the library.
uPA surface inh: cell surface uPA generation inhibition. cell surface uPA generation assay, qHTS. Potency, µM (titrated, usually from 38.3 µM), usual class: inhibitors. 330,000 compounds, 0.31% hits; active means well fitted inhibition curve with a large enough effect; inconclusive means small, poorly fitted or top-dose-only effect; inactive means no such curve, though single readings can be large or run the other way; tested in mouse RAW 264.7 cells; further: nearly all actives have a fitted effect of over 55% in size
ClpP mod: qHTS Assay for Activators of ClpP; ATP-dependent Clp protease proteolytic subunit (Bacillus subtilis (strain 168)), P80244; purified B. subtilis ClpP, FRET peptide cleavage, 20 min; Potency, µM (series often up to 57.5 µM); 340,000 compounds, 1.9% hits; AID 651965, 2013; active means well fitted falling curve with a large enough effect; inconclusive means small, poorly fitted or top-dose-only effect; inactive means no such curve, though single readings can be large or run the other way; further: the source files actives as falling curves though it sought activators and does not explain the sign; nearly all actives have a fitted effect of over 65% in size
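Purified B. subtilis ClpP, 10 microg/mL final in Tris/HCl pH8 with KCl, BSA, glycerol and Tween-20, cleaved an Abz/nitrotyrosine-quenched decapeptide. Fluorescence (ex 320, em 430) was read at 0 and 20 min at room temperature. Delta was normalized to 5.8 microM ADEP and DMSO/no-enzyme controls.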
Sfp inh: blocks B. subtilis Sfp PPTase activity; Q9F4F7; Biochemical Sfp PPTase activity, qHTS; Potency, µM, hits mostly inhibitors; 310,000 compounds, 3.5% hits; AID 1490;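 further: the enzyme is Sfp with the accession as filed and its product quenches rhodamine fluorescence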
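Reaction rates are the 30-min fluorescence difference (ex 525, em 598 nm) in wells containing 15 nM Sfp, 5 uM rhodamine-CoA and 12.5 uM BHQ-2-YbbR at pH 7.6 with 10 mM MgCl2.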
TCR activator: activates T cell receptor signaling | primary human leukocytes, anti-CD3, IL-2 HTRF, 48 h | Potency, µM (top dose mostly 9.22 µM), hits mostly activators | 330,000 tested, under 10 active
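Readout: HTRF IL-2, Eu-cryptate/d2 antibody pair, 320nm excitation, 665nm emission. Stimulus: a-CD3 beads, no co-stimulation. Cells: primary human leukocytes. Exposure: 48 hr with compound.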
Hits are given with their value; i = inactive; ? = inconclusive; nt = no result given; ! = not confirmed by another sample. Unless noted, the call rests on the fitted dose curve; in most records, active means well fitted curve in the direction sought with a large enough effect; inconclusive means small, poorly fitted or top-dose-only effect, or another doubt; inactive means no such curve, though single readings can be large; an effect the other way counts as inactive or inconclusive.

SMILES	uPA surface inh	ClpP mod	Sfp inh	TCR activator
CC(=O)OCC(NC(=O)C(Cc1ccccc1)NC(=O)OC(C)(C)C)C1OC(n2cc(C)c(=O)[nH]c2=O)C(OC(C)=O)C1OC(C)=O (centres undefined)	nt	nt	i	nt
CCc1ccc(-n2nc(C)c3c(C)cc(=O)n(CC(=O)Nc4ccccc4C(=O)OC)c32)cc1	nt	i	nt	nt
CC1CCCC(C)N1C(=S)NCc1ccco1 (centres undefined)	i	nt	35µM	i
CN=C1S/C(=C\c2ccc(N3CCCC3)c(F)c2)C(=O)N1C	i	nt	71µM	i
COC(=O)C1=C(C(=O)OC)C(C(=O)OC)C(C(=O)OC)C(C(=O)OC)(C(=O)OC)C(C(=O)OC)=C1C(=O)OC (centres undefined)	i	i	nt	i
CC1=C(c2ccc(C(C)C)cc2)S(=O)(=O)NC1=NCc1ccc(OC(C)C)cc1	nt	i	nt	nt
Cc1ccc(S(=O)(=O)c2nnn3c2nc(NCc2ccc(F)cc2)c2sccc23)cc1	nt	i	nt	nt
Cc1cccc(OCC(=O)NC(Cc2c[nH]c3ccccc23)C(=O)O)c1C (centres undefined)	i	i	50.1µM	i
CCOC(=O)CNC(=S)n1cnc(N)n1	i	nt	18µM	i
COCCCNc1c2c3c(cccc3[nH]c1=O)C(=O)c1ccccc1-2	?	i	79µM	i
COc1cc(C2Nc3c(F)cccc3C3C=CCC32)cc(Br)c1OC (centres undefined)	i	nt	40µM	i
N#CC(C#N)=C1C=CC=CN1/C(=C\c1ccco1)C(=O)c1ccccc1	i	i	16µM	i
O=[N+]([O-])c1ccc(-c2nc(-c3cccs3)c(-c3cccs3)[nH]2)cc1	i	i	i	i
COc1ccc(C(=O)Nc2cccc(-c3ccc(N4CCOCC4)nn3)c2)cc1OC	i	i	nt	i
CCCN1CCC(=NNc2ccc(S(=O)(=O)N(CC)CC)cc2[N+](=O)[O-])CC1	i	nt	i	i
Cn1ccc(-c2ccccc2)n1	i	i	i	i
Cc1ccc(N(C(C)C(=O)NCc2ccncc2)S(C)(=O)=O)cc1C (centres undefined)	i	nt	i	i
CNc1oc(-c2cccc3ccccc23)nc1C#N	i	16µM	i	i
Cc1nc(C)c(-c2csc(NCc3ccccc3)n2)s1	i	i	56.2µM	i
Cc1c(C(C)(C)C)c(C=S)n2ccccc12	i	i	50µM	i
Cc1ccc(CNc2nc3ccccc3n2C)cc1	4µM	i	i	i
Cc1cccc(Cc2c(C)nc3nc(SCC(=O)NCc4ccco4)nn3c2C)c1	i	i	45µM	i
COc1cc(/C=C(\CC(=O)O)c2nc3ccccc3s2)cc(OC)c1O	i	i	35µM	i
CC(C)CN(C(=O)COC(=O)c1ccccc1NCc1ccco1)c1c(N)n(Cc2ccccc2)c(=O)[nH]c1=O	i	28.2µM	nt	i
O=C(O)c1cccc(N2CCCC2)c1	i	28µM	i	i
SMILES	uPA surface inh	ClpP mod	Sfp inh	TCR activator
Cc1ccc(C)c(Nc2nc3c(S(=O)(=O)c4ccc(C(C)C)cc4)nnn3c3ccsc23)c1	nt	35µM	nt	nt
O=C(O[C@@H]1OC2COC(=O)c3cc(O)c(O)c(O)c3-c3c(cc(O)c(O)c3O)C(=O)O[C@@H]([C@H]1O)[C@@H]2O)c1cc(O)c(O)c(O)c1	i	i	4.47µM	i
CCCSc1cc(NCCOC(C)=O)c([N+](=O)[O-])c2nonc12	i	nt	i	i
COc1ccccc1N1CCN(S(=O)(=O)CCNC(=O)c2cc(OC)c(OC)c(OC)c2)CC1	13µM	i	i	i
O=[N+]([O-])c1cc(/C=N/O)ccc1Sc1ccccc1	i	i	70.8µM	i
Cc1sc(NC(=O)/C=C/c2ccco2)c(C(=O)OC(C)C)c1C	i	i	32µM	i
COc1ccccc1N1CCN(CCN2C(=O)C3CCCCN3C2=O)CC1 (centres undefined)	i	32µM	i	i
COC(=O)c1ccccc1NC(=O)n1cc(C)cn1	i	31.6µM	i	i
CC(=O)N1CCCc2cc(S(=O)(=O)N(C)CC(=O)Nc3ccc(F)c(Cl)c3)ccc21	nt	i	nt	nt
Cc1cccc(C(=O)Oc2c(Sc3ccccc3)c(C)nn2C(C)(C)C)c1	nt	i	nt	nt
C/C(=N/NC(=O)c1ccccn1)c1ccncc1	i	i	56µM	i
COc1ccc(Cn2c(SCc3ccc(C(=O)NCc4cccs4)cc3)nc3cccnc32)cc1	nt	28µM	nt	nt
Cn1cc(CN2CCC(n3nccc3NC(=O)c3ccccc3Cl)CC2)c2ccccc21	i	i	i	i
N#CC(C#N)=C1NC(N)=C(C#N)C(c2ccccc2)=C1C#N	nt	nt	56µM	nt
CC(=O)N1CCCC1c1nc2ccccc2n1Cc1cc(C)ccc1C (centres undefined)	nt	i	nt	nt
Cc1ccc(CNC(=O)CN2CCC(C(N)=O)CC2)cc1	i	i	i	i
COc1cc(C2Nc3ccccc3C(=O)N2c2ccccc2OC)ccc1O (centres undefined)	i	32µM	i	i
C=CCOc1ccc(/C=C2\SC(N)=NC2=O)cc1OC	i	i	i	i
COc1cc(Cl)c(C)cc1NC(=O)CSC1=NCCS1	i	i	nt	i
O=c1c2ccccc2sn1-c1cc(S(=O)(=O)N2CCOCC2)ccc1N1CCCCC1	nt	i	nt	nt
CCN1CCc2nc(NC(=O)c3ccccc3)sc2C1	i	i	i	i
COC(=O)C1=C(C)NC=C([N+](=O)[O-])C1c1ccc(OC)cc1 (centres undefined)	i	nt	14µM	i
COc1ccc(S(=O)(=O)Nc2cc3c(cc2NCc2ccccc2)n(C)c(=O)n3C)cc1	nt	i	nt	nt
CN(CC(=O)Nc1ccccc1Br)C(=O)c1ccccc1-c1nc2ccccc2s1	i	28µM	i	i
O=c1cnc2cncnc2n1Cc1ccccc1Cl	nt	nt	i	nt
SMILES	uPA surface inh	ClpP mod	Sfp inh	TCR activator
COc1ccccc1NC(=O)CSc1nc(O)cc(=O)n1C	nt	i	i	nt
CCOC(=O)NC1(C(F)(F)F)NC(=O)N(c2ccc(F)cc2)C1=O (centres undefined)	i	35.5µM	i	i
CCN(CCn1cccn1)C(=O)CCc1nnc(C2(c3ccc(Cl)cc3)CCC2)o1	i	nt	i	i
Cc1ccccc1CSc1nnc2[nH]c(=O)cc(-c3ccccc3)n12	nt	i	nt	nt
Cc1cc(C)c2c(=O)cc(C(=O)Nc3sc4c(c3C(=O)NCc3ccccc3)CCCC4)oc2c1	nt	i	nt	nt
COC(=O)c1c(NC(=O)c2cccs2)sc2c1CCC(C)C2 (centres undefined)	i	?	i	i
O=C(Cc1ccccc1)NCC(=O)Nc1ccccc1Br	i	nt	i	i
CCN(CC)S(=O)(=O)c1cc(C(=O)OCC(=O)Nc2ccc(-c3nc4ccc(C)cc4s3)cc2)ccc1F	i	18µM	i	nt
CNC[C@H](CC1CCCCC1)NC[C@H](CO)NCCc1cccc(C(F)(F)F)c1	7.94µM	i	i	i
CCCOc1ccccc1Cn1c(=O)oc2ccc(C)cc21	i	i	i	nt
CCOc1ccccc1CNC(=O)c1cc2occc2n1C	i	i	i	i
COc1cccc(OC)c1C(=O)NC(=S)N1CCCCC1c1cccnc1 (centres undefined)	i	i	i	i
COC(=O)Cc1[nH]n(-c2nc3ccccc3s2)c(=O)c1C(C)=Nc1ccc(Cl)cc1	?	i	79.4µM	i
O=c1c2ccccc2nc2n1CCN2	i	16µM	i	i
O=C1C2ON(c3ccc(Cl)cc3)C(c3ccco3)C2C(=O)N1c1ccccc1 (centres undefined)	i	i	32µM	i
C=C(c1ccc2ccccc2n1)c1cccs1	nt	i	nt	nt
